Test [1] can be described thus: Primary qHTS for inhibitors of nuclear receptor binding SET domain protein 2 (NSD2) in an RCH-ACV wild type WT cells (2C) (AID 1645877). Further: nearly all actives have a fitted effect of over 70% in size. Further: potency means the concentration at half of the fitted maximal effect. On activity change, negative = cell killing: on the % scale 0 is the no-effect control and ±100 the full control effect. Background: In qHTS, concentration-response curves come from the screen itself.
The target in test [2] is Glutathione peroxidase 1 (Homo sapiens) (UniProt P07203). In words: Primary qHTS Assay for Inhibitors of Recombinant Selenoprotein Glutathione Peroxidase 1 (GPX1) (AID 1845191). Further: nearly all actives have a fitted effect of over 65% in size. Further: potency means the concentration at half of the fitted maximal effect. On activity, negative = inhibition: on the % scale 0 is the no-effect control and ±100 the full control effect. Put shortly: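 GPX1 10 nM, GR 100 nM, GSH 1 mM, NADPH 0.5 mM, CHP 0.5 mM (final). 30-min cpd preincubation, RT. Ex340/Em450 read t=0, t=15 min.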
Test [3] addresses Phospholipid hydroperoxide glutathione peroxidase GPX4 (Homo sapiens) (UniProt P36969). In words: Primary qHTS Assay for Inhibitors of Recombinant Selenoprotein Glutathione Peroxidase 4 (GPX4) (AID 1845192). Further: nearly all actives have a fitted effect of over 65% in size. Further: potency means the concentration at half of the fitted maximal effect. On activity change, negative = inhibition: series mostly up to about 50 µM; on the % scale 0 is the no-effect control and ±100 the full control effect. In a few lines: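 qHTS, GR-coupled: GPX4 200 nM + cpd 30 min RT → GSH 1 mM, NADPH 0.5 mM, GR 100 nM → CHP 0.5 mM start; fluor 340/450 at t0 and t15 min; no-enzyme wells as control.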

The target of test [4] is Luciferin 4-monooxygenase (Photinus pyralis) (UniProt P08659). Description: Primary firefly luciferase (FLuc) qHTS assay for identification of artifact compounds. (AID 1845220). Further: nearly all actives have a fitted effect of over 60% in size.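 On activity change, negative = inhibition: series mostly up to about 54 µM; plate controls were DMSO vehicle for no effect and no enzyme for full effect.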 In a few lines: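 In this counter-screen for luciferase artifacts, test compounds met substrate (10 uM each luciferin and ATP) before 10 nM enzyme started the reaction. Light output was measured 5 min later.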

Test [5] in a line: Primary fluorescence-based thiol-reactive (MSTI) qHTS assay for identification of artifact compounds. (AID 1845221). Further: nearly all actives have a fitted effect of over 65% in size. Further: potency means the concentration at half of the fitted maximal effect.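 On activity change, negative = thiol reactive: series mostly up to about 54 µM; thiol-reactive compounds lower the probe fluorescence signal.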 In a few lines: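 MSTI probe at 4 uM final in 2% DMSO/PBS pH 7.4; compounds, 1 h at room temperature in dark. Fluorescence Ex/Em 525/598 nm, normalised to Acetyl-MSTI and MSTI, fitted to 4-parameter Hill.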
The nature of test [6]: Primary redox qHTS assay for identification of artifact compounds. (AID 1845223).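 Further: 0% = DMSO and 100% = reference compound.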 Put shortly: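 Redox-cycling detection via DTT (250 uM final) oxidation coupled to Amplex Red (25 uM)/HRP (250 mU/mL) in HBSS. 15 min preincubation plus 30 min after DTT, room temperature. Ex/Em 525/598 nm; 4-parameter Hill fit against DMSO and 10 uM DA3003.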
Test [7] concerns Nanoluciferase (engineered Oplophorus gracilirostris luciferase). In words: Primary Nanoluciferase (NLuc) qHTS assay for identification of artifact compounds. (AID 1845222).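 Further: NLuc secreted into diluted conditioned medium of S16 cells; series mostly up to about 54 µM.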 Put shortly:
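Using secreted nanoluciferase in S16 culture medium (0.22 um filtered, 1:55 dilution), compounds were preincubated 15 min at RT. Signal was generated with Nano-Glo reagent (1:100) over 5 min.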

Values joined by “and” are separate entries in the source; they are usually repeats but may differ in a detail not shown here. Identical values can stand only once. Inconclusive results are not listed. More than one record can exist for a structure, and the calls need not agree. Active and inactive are the calls of the source. The call rests on the fitted dose curve; in most records, active means well fitted curve in the direction sought with a large enough effect; inconclusive means small, poorly fitted or top-dose-only effect, or another doubt; inactive means no such curve, though single readings can be large; an effect the other way counts as inactive or inconclusive.

Glutathione peroxidase 1 (Homo sapiens), sequence (P07203 whole entry, looked up): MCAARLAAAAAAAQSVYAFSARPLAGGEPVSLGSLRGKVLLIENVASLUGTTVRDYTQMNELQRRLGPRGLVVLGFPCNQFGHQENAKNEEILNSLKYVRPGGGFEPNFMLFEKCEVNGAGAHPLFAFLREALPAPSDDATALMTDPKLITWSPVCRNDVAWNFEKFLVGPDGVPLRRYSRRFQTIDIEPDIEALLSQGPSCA
Phospholipid hydroperoxide glutathione peroxidase GPX4 (Homo sapiens), sequence (P36969 whole entry, looked up): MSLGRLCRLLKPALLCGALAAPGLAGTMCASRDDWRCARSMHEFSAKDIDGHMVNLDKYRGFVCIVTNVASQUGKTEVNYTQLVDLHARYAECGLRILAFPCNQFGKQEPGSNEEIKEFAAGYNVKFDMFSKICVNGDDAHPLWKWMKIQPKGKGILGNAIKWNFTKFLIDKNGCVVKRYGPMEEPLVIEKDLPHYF

Take `COC1CC(OC2CCC3(C)C(=CCC4C3C(OC(C)=O)C(OC(=O)/C=C/c3ccccc3)C3(C)C(C(C)O)CCC43O)C2)OC(C)C1OC1CC(OC)C(OC2OC(C)C(OC3OC(CO)C(O)C(O)C3O)C(OC)C2O)C(C)O1` (configuration not stated): in test [1], the activity change, negative = cell killing is -17.6% [at 9.23 µM] (inactive). For the same compound, in test [2], the outcome was “inactive [at 9.52 µM]”. For the same compound, the activity change, negative = inhibition is 0.674% [at 9.73 µM] (inactive) in test [3] and 0.278% [at 11.6 µM] (inactive) in test [4]. Moreover, the activity change, negative = thiol reactive in test [5] is 40.8% [at 11.5 µM] (inactive). In addition, the redox activity (% of DA3003) in test [6] is -2.26% [at 11.5 µM] (inactive).

Regarding `COc1ccc(CN2C(=O)C(=O)c3cc(S(=O)(=O)N4CCC[C@H]4COc4cccnc4)ccc32)cc1`, the Potency entry in test [1], in test [4], in test [5] and in test [6] was “inactive” each time. Besides, the figures for the Potency in test [2] and in test [3] were 22.7 µM (active) and 25.5 µM (active), respectively.

Consider `CC12CCC3c4ccc(O)cc4CCC3C1CC(OC1OC(C(=O)O)C(O)C(O)C1O)C2O` (configuration not stated), for which the Potency entry in test [1], in test [2], in test [3], in test [4], in test [5] and in test [6] was “inactive” each time.

Turning to `CC1=C(C(=O)O[C@@H]2O[C@H](COC3OCC(O)C(O)C3O)[C@@H](O)[C@H](O)[C@H]2O)C(C)(C)CCC1` (some centres not stated), the Potency result in test [1], in test [2], in test [3], in test [4] and in test [7] was “inactive” each time.

`COc1ccc(CC2C(=O)NC(C)C(=O)N(C)C3Cc4ccc(cc4)Oc4cc(ccc4OC4OC(CO)C(O)C(O)C4O)CC(C(=O)NC(C)C(=O)NC(C)C(=O)N2C)N(C)C3=O)cc1` (configuration not stated): the Potency in test [1] is 0.0097 µM (active). In addition, the Potency result in test [2] and in test [3] was “inactive” throughout. The activity change, negative = inhibition in test [4] is -7.7% [at 11.6 µM] (inactive). In test [7], the activity, negative = inhibition is -5.37% [at 11.6 µM] (inactive).

`CC(C)=CCC/C(C)=C/Cc1ccc(O)c(C2OC(=O)c3cc(C(=O)O)cc(O)c32)c1O` (configuration not stated): the Potency result in test [1], in test [2], in test [3], in test [4] and in test [7] was “inactive” throughout.

For `CC(CO)C1CCC2(C)CC3C(CO)CC(O)C3C(C)(O)C/C=C/12` (configuration not stated), the Potency entry in test [1], in test [2], in test [3], in test [4] and in test [7] was “inactive” in each case.

For `CC1(C)C=CN2C(=O)C3=CCCN3C(=O)[C@@H]2C[C@@]12Nc1ccccc1C2=O`, the Potency result in test [1], in test [2], in test [3], in test [4] and in test [7] was “inactive” throughout.

With `C=CC(=O)Nc1cccc(Nc2nc(Nc3ccc(N4CCN(C(C)=O)CC4)cc3OC)ncc2C(F)(F)F)c1`, the Potency in test [1] is 2.9 µM (active). The Potency result in test [2], in test [3], in test [4] and in test [7] was “inactive” each time.

`CC(O)/C=C/C1OC(=O)CC1Nc1ccc(C(=O)O)cc1` (configuration not stated): the Potency entry in test [1], in test [2], in test [3], in test [4] and in test [7] was “inactive” in each case.

Consider `C=C(CO)C12OC1C1(C)C(=CC2=O)C(O)C(O)CC1C` (configuration not stated), for which the Potency result in test [1], in test [2], in test [3], in test [4] and in test [7] was “inactive” each time.

With `O=C(NCc1cccc(O)c1)c1cc2cc(F)ccc2[nH]1`, in test [1], the Potency is 20.5 µM (active). For the same compound, the Potency entry in test [2], in test [3], in test [4], in test [5] and in test [6] was “inactive” throughout.

Consider `C=C(C(=O)OC)C1C(O)CC2(C)C(=O)CCC(O)(CO)C2C1O` (configuration not stated), for which the Potency entry in test [1], in test [2], in test [3], in test [4], in test [5] and in test [6] was “inactive” each time.

For `CC(=O)O[C@@H]1[C@@H](O)[C@H](O[C@H]2CC[C@]34C[C@]35CC[C@]3(C)[C@@H]([C@@]6(C)CC[C@@H](C(C)(C)O)O6)[C@@H](O)C[C@@]3(C)[C@@H]5C[C@H](O[C@@H]3O[C@H](CO)[C@@H](O)[C@H](O)[C@H]3O)[C@H]4C2(C)C)OC[C@H]1O`, the Potency result in test [1], in test [2], in test [3], in test [4] and in test [7] was “inactive” throughout.

As to `Cc1cc(C)c(CNC(=O)c2cc(-c3ccc(CN4CCOCC4)cc3)cc3c2cnn3C2CCCC2)c(=O)[nH]1`, in test [1], the Potency result was “inactive and 18.6 µM (active)”. Also, the Potency result in test [2], in test [3], in test [4], in test [5] and in test [6] was “inactive” each time.

Take `C[C@@H]1O[C@@H](O[C@H]2[C@H](O)[C@@H](O[C@@H]3O[C@H](CO)[C@@H](O)[C@H](O[C@@H]4O[C@H](CO)[C@@H](O)[C@H](O)[C@H]4O)[C@H]3O)[C@H](O[C@H]3CC[C@@]4(C)C(=CC[C@@H]5C4CC[C@@]4(C)C5C[C@@H]5OC6(CC[C@@](C)(CO[C@@H]7O[C@H](CO)[C@@H](O)[C@H](O)[C@H]7O)O6)[C@@H](C)[C@@H]54)C3)O[C@@H]2CO)[C@H](O)[C@H](O)[C@H]1OC1OC(CO)C(O)C(O)C1O` (some centres not stated): the values for the outcome in test [1] and in test [3] were “inactive [at 9.23 µM]” and “inactive [at 9.73 µM]”, respectively. Besides, the activity, negative = inhibition in test [2] was 1.32% [at 9.52 µM] (inactive); in test [7] it was 1.98% [at 11.6 µM] (inactive). In test [4], the activity change, negative = inhibition is 2.07% [at 11.6 µM] (inactive).

Consider `CC(C)(C)Nc1nc(Nc2ccc(C(N)=O)cc2)cc(N)c1C#N`, for which the Potency in test [1] is 1.45 µM (active); in test [2], 22.7 µM (active). In addition, the Potency result in test [3], in test [4] and in test [7] was “inactive” each time.

With `C/C=C/C=C/[C@@H]1O[C@](O)([C@H](CC)C(=O)NC/C=C/C=C(\C)[C@@H](OC)[C@@H](C)C2OC(/C=C/C=C/C=C(\C)C(=O)c3c(O)cc[nH]c3=O)[C@H](O)[C@@H]2O)[C@H](O)[C@H](O)C1(C)C` (some centres not stated), the Potency entry in test [1], in test [2], in test [3], in test [4] and in test [7] was “inactive” in each case.

As to `COc1ccc(/C=C/C(=O)O[C@H]2[C@H](O[C@H]3[C@@H]4C=CO[C@@H](O[C@@H]5O[C@H](CO)[C@@H](O)[C@H](O)[C@H]5O)[C@@H]4[C@@]4(CO)O[C@@H]34)O[C@@H](C)[C@H](O)[C@H]2OC(C)=O)cc1`, the Potency result in test [1], in test [2], in test [3], in test [4] and in test [7] was “inactive” each time.

Turning to `CCOCCn1nc(CC)c2nc(N3CCC(C(=O)O)CC3)nc(Nc3cc(C)ccn3)c21`, the Potency entry in test [1], in test [2], in test [3], in test [4] and in test [7] was “inactive” in each case.

With `C=C1C(=O)O[C@@H]2[C@H]1CCC(C)=C1CCC(=O)O[C@]12C`, the Potency was 4.09 µM (active) in test [1] and 18.9 µM (active) in test [5]. The Potency result in test [2], in test [3], in test [4] and in test [6] was “inactive” each time.

For the compound `CCCCNc1ncc2c(-c3ccc(CN4CCN(C)CC4)cc3)cn(C3CCC(O)CC3)c2n1` (configuration not stated), in test [1], the Potency is 205 nM (active) and 332 nM (active) and 662 nM (active). Moreover, the Potency result in test [2], in test [3], in test [4] and in test [7] was “inactive” throughout.

With `CC(C)CC1NC(=O)C2CC3(O)c4ccccc4NC3N2C1=O` (configuration not stated), the Potency result in test [1], in test [2], in test [3], in test [4] and in test [7] was “inactive” each time.

Turning to `Cn1c(=O)cc(N2CCCC(N)C2)n(Cc2cc(F)ccc2C#N)c1=O` (configuration not stated), the Potency entry in test [1], in test [2], in test [3], in test [4] and in test [7] was “inactive” in each case.
